In all, about 18,000 sequences were measured (“log2 normalized intensity”: median about 0.39, highest 2% from about 6.6 on). Only a selection was taken, and the highest values are over-represented in it overall.

In this test the target is T1, HNF4alpha2 (COS-7 nuclear extract) (Homo sapiens, UniProt P41235 1-474).
T1 sequence: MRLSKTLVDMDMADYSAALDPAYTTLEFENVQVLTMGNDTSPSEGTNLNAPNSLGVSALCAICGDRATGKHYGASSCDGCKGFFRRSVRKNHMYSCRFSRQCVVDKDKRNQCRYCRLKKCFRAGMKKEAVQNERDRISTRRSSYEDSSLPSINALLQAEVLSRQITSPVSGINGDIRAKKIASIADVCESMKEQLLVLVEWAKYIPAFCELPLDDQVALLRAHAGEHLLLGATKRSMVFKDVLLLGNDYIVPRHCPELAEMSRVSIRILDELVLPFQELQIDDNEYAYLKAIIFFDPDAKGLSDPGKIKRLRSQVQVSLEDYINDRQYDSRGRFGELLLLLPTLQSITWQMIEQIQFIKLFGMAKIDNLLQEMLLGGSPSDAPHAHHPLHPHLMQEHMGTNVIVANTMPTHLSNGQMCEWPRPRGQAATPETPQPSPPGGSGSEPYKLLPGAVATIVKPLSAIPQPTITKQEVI
Description: protein-binding microarray; COS-7 nuclear extract on double-stranded Agilent 4x180k PBM; binding buffer, salt, pH and temperature not given in the material; high values mean tight binding. To be noted: chain copies: 2; label: 3' end of strand 1 on the slide; dsDNA, one strand shown. In outline: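 Nuclear extracts of COS-7 cells transiently transfected with a human HNF4α isoform were applied to a custom Agilent SurePrint G3 4x180k array bearing ~44,000 double-stranded ~60-nt test sequences, each in quadruplicate. The bound protein was imaged on an Agilent G2565CA scanner at 2-µm resolution. Binding signal is the normalized, background-corrected gProcessedSignal from Agilent software.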
Take “TCTTGGAATGTTGAACCTTTCTTTGTCTTTGCCTAGGGAGATTAGAGTATCGGTCGA”: the binding signal is 2.24 log2 normalized intensity.

For “CCTCCAGGGAGGGGAGAGGGGGTTAAAGGTGCCTAGGGAGATTAGAGTATCGGTCGA”, the binding signal came to 1.22 log2 normalized intensity.

Take “TGTCTCTGGTCAGGGAGGGCTTTAGAATGTGCCTAGGGAGATTAGAGTATCGGTCGA”: the binding signal is 1.01 log2 normalized intensity.

With “ATTCTTTGCCATGACCTTTGAAGCCCAGAAGCCTAGGGAGATTAGAGTATCGGTCGA”, the binding signal is 4.66 log2 normalized intensity.

In the case of “TACATTGAACTTTGAACACCTCTTCTTTCTGCCTAGGGAGATTAGAGTATCGGTCGA”, the binding signal was 4.75 log2 normalized intensity.

For the sequence “ATTTGACAATTTACAGTGTTCAAAGGTAGCGCCTAGGGAGATTAGAGTATCGGTCGA”, the binding signal amounted to 1.66 log2 normalized intensity.

As for “CTGTCACACTTGCCCTTTGCCCTCACTGGTGCCTAGGGAGATTAGAGTATCGGTCGA”, the binding signal worked out at 7.1 log2 normalized intensity.

For “GTGGGTGCCAAACAAAAAGGGCAAAGGTCAGCCTAGGGAGATTAGAGTATCGGTCGA”, the binding signal is 8.12 log2 normalized intensity.

For the sequence “TGGGTTCTTGCCCTTTGGTCTGGAACACAGGCCTAGGGAGATTAGAGTATCGGTCGA”, the binding signal came out at 3.31 log2 normalized intensity.

With “CAAACTTCTCCACTCTTCATAATTACCATTGCCTAGGGAGATTAGAGTATCGGTCGA”, the binding signal is 0.957 log2 normalized intensity.

As for “TTTAAAAACTTATCTTGTGACCTTTGACTCGCCTAGGGAGATTAGAGTATCGGTCGA”, the binding signal is 8.33 log2 normalized intensity.

In the case of “TGCATCAGTGCTGACCTACCTGACCTGGCAGCCTAGGGAGATTAGAGTATCGGTCGA”, the binding signal amounted to 1.28 log2 normalized intensity.

Turning to “TTCCAAAGGTCACCCGTATTCCTTAGCTTAGCCTAGGGAGATTAGAGTATCGGTCGA”, the binding signal was 1.6 log2 normalized intensity.

Consider “TATGCTCTCTCTCCACCTGGAGGGACTTTGGCCTAGGGAGATTAGAGTATCGGTCGA”, for which the binding signal was 2.59 log2 normalized intensity.

As for “AACTACAGTTGACCTTTGAACACCACAAGTGCCTAGGGAGATTAGAGTATCGGTCGA”, the binding signal is 7.56 log2 normalized intensity.

As for “TCATTCCCCTAGTATATTGGCTTGGCTGTGGCCTAGGGAGATTAGAGTATCGGTCGA”, the binding signal stood at 2.58 log2 normalized intensity.

With “CTGGGCCCTGCCTGACCTGCCCTTTGTCCCGCCTAGGGAGATTAGAGTATCGGTCGA”, the binding signal was found to be 6.28 log2 normalized intensity.

With “AAAATTAAGGTTCAAAGGGAAAAAATAATCGCCTAGGGAGATTAGAGTATCGGTCGA”, the binding signal is -0.757 log2 normalized intensity.

“TCCCTTTAGTGGAGTATAGGAACATGAACTGCCTAGGGAGATTAGAGTATCGGTCGA”: the binding signal was determined as 1.96 log2 normalized intensity.

As for “AGGGTCTTTGCAACTGTGTGTGGCCTGCACGCCTAGGGAGATTAGAGTATCGGTCGA”, the binding signal was found to be 1.38 log2 normalized intensity.

“CATGTTGAGTGGAATATGAGGTCAGGGTTCGCCTAGGGAGATTAGAGTATCGGTCGA”: the binding signal is 2.71 log2 normalized intensity.

In the case of “ACTGCATTCCCTTTCTCCTCCCCTCCCCTCGCCTAGGGAGATTAGAGTATCGGTCGA”, the binding signal came to 4.31 log2 normalized intensity.

In the case of “CTTTATACCTGTACGTTACTCTGTACCTCGGCCTAGGGAGATTAGAGTATCGGTCGA”, the binding signal worked out at 1.19 log2 normalized intensity.

Take “CCCCACCCCCACTGCCTGACCCCAAGTAATGCCTAGGGAGATTAGAGTATCGGTCGA”: the binding signal was found to be 6.98 log2 normalized intensity.

“AGCAATTCAAATTCTTTGCCATGACCTTTGGCCTAGGGAGATTAGAGTATCGGTCGA”: the binding signal came out at 5.51 log2 normalized intensity.

Turning to “CAGATCCAGTGGACTCTCTGTTTGATCAGCGCCTAGGGAGATTAGAGTATCGGTCGA”, the binding signal is 1.51 log2 normalized intensity.

Regarding “CAAATTGCTGACTTTCTGTGTCTTGGCAGTGCCTAGGGAGATTAGAGTATCGGTCGA”, the binding signal was 1.59 log2 normalized intensity.

Regarding “GCATCAGGGTCCACAAGGGTTTAAATCTGAGCCTAGGGAGATTAGAGTATCGGTCGA”, the binding signal was 1.03 log2 normalized intensity.

“ATGCTATCTCCCAGTTCTTTTGACCTTTGCGCCTAGGGAGATTAGAGTATCGGTCGA”: the binding signal is 7.68 log2 normalized intensity.

Consider “TCTTTTCTAAGATATTTGCATAGGCATTGTGCCTAGGGAGATTAGAGTATCGGTCGA”, for which the binding signal stood at 1.94 log2 normalized intensity.

“AAAGTCTTTCTCTTTCAAGATAACAAGGCAGCCTAGGGAGATTAGAGTATCGGTCGA”: the binding signal turned out to be 1.37 log2 normalized intensity.

As to “AGGTCAGGGAGTAGGTTTGATTTGTGAAAGGCCTAGGGAGATTAGAGTATCGGTCGA”, the binding signal came out at 0.942 log2 normalized intensity.

As for “GGTCAAAGGTCAGTTTCTTTAAGACAAGTGGCCTAGGGAGATTAGAGTATCGGTCGA”, the binding signal is 5.53 log2 normalized intensity.

“CCGCAGTGGGAGAGCAAGGGTCAAGGGTCAGCCTAGGGAGATTAGAGTATCGGTCGA”: the binding signal amounted to 6.65 log2 normalized intensity.

Regarding “TGGAGCATGACCCTTTGCAGGTGGGAGAGGGCCTAGGGAGATTAGAGTATCGGTCGA”, the binding signal was 0.139 log2 normalized intensity.

For “TATCTTTGGAGAATGCCTTTTGTGTAGGAGGCCTAGGGAGATTAGAGTATCGGTCGA”, the binding signal was 1.64 log2 normalized intensity.

For the sequence “TGTTACTTATAAATAATCTCAACCATACAAGCCTAGGGAGATTAGAGTATCGGTCGA”, the binding signal came to -0.991 log2 normalized intensity.

As to “ACACTGCCATTTAAAAGTTTCCCTTGATCAGCCTAGGGAGATTAGAGTATCGGTCGA”, the binding signal worked out at 0.876 log2 normalized intensity.

For the sequence “TCTCTGGGTCAAAGGTCATCGCACCGGCAGGCCTAGGGAGATTAGAGTATCGGTCGA”, the binding signal amounted to 7.15 log2 normalized intensity.

Take “ATTCCAAAAAGCTTTTGTCATGACCTTCGCGCCTAGGGAGATTAGAGTATCGGTCGA”: the binding signal was found to be 4.71 log2 normalized intensity.

With “ACACAGTACTTTGTACATGGGAATAGACATGCCTAGGGAGATTAGAGTATCGGTCGA”, the binding signal was 0.863 log2 normalized intensity.

Regarding “GGGCAGGGTCAGAACCTGCCCATGACCTTTGCCTAGGGAGATTAGAGTATCGGTCGA”, the binding signal turned out to be 5.92 log2 normalized intensity.

In the case of “AGTATCATGTTGGCATTCCAGGATGAAGGAGCCTAGGGAGATTAGAGTATCGGTCGA”, the binding signal turned out to be 0.674 log2 normalized intensity.

For the origin of these results see paper PMC10726135, “HNF4α isoforms regulate the circadian balance between carbohydrate and lipid metabolism in the liver”.
